Measurements taken from ChEMBL document CHEMBL1961873, “Compounds: GSK PKIS; Assays: Nanosyn kinase panel” (2012).

Assays:
[1] = molecular target: Protein kinase C gamma type (Homo sapiens) (UniProt P05129); details: at 1 µM;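 further: each value is an averaged percent inhibition of the enzyme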
[2] = molecular target: T1, Protein kinase C iota type (Homo sapiens) (UniProt P41743); details: at 0.1 µM
T1 sequence (whole entry): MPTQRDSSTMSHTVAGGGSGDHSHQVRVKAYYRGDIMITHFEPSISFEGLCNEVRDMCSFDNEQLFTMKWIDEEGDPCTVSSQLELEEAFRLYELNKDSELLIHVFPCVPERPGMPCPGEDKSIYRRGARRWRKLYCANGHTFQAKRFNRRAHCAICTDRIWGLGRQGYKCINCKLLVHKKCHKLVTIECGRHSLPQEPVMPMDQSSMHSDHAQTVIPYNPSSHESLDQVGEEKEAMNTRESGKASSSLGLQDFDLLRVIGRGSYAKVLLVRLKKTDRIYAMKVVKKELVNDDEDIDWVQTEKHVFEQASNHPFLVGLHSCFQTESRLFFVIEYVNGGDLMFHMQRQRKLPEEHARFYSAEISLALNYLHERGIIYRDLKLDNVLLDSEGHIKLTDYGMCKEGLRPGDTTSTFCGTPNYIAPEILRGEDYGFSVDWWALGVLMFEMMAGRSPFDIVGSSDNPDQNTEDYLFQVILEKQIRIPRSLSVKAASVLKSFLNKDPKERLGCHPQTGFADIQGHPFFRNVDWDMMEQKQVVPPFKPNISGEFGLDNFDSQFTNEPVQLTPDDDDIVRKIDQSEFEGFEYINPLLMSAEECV

[3] = molecular target: T1, Protein kinase C iota type (Homo sapiens); details: at 1 µM
[4] = molecular target: Protein kinase C theta type (Homo sapiens) (UniProt Q04759); details: at 0.1 µM
[5] = molecular target: Protein kinase C theta type (Homo sapiens) (UniProt Q04759); details: at 1 µM
[6] = molecular target: Protein kinase C beta type (Homo sapiens) (UniProt P05771); details: at 0.1 µM
[7] = molecular target: Protein kinase C beta type (Homo sapiens) (UniProt P05771); details: at 1 µM
[8] = molecular target: T2, Serine/threonine-protein kinase D1 (Homo sapiens) (UniProt Q15139); details: at 0.1 µM
T2 sequence (whole entry): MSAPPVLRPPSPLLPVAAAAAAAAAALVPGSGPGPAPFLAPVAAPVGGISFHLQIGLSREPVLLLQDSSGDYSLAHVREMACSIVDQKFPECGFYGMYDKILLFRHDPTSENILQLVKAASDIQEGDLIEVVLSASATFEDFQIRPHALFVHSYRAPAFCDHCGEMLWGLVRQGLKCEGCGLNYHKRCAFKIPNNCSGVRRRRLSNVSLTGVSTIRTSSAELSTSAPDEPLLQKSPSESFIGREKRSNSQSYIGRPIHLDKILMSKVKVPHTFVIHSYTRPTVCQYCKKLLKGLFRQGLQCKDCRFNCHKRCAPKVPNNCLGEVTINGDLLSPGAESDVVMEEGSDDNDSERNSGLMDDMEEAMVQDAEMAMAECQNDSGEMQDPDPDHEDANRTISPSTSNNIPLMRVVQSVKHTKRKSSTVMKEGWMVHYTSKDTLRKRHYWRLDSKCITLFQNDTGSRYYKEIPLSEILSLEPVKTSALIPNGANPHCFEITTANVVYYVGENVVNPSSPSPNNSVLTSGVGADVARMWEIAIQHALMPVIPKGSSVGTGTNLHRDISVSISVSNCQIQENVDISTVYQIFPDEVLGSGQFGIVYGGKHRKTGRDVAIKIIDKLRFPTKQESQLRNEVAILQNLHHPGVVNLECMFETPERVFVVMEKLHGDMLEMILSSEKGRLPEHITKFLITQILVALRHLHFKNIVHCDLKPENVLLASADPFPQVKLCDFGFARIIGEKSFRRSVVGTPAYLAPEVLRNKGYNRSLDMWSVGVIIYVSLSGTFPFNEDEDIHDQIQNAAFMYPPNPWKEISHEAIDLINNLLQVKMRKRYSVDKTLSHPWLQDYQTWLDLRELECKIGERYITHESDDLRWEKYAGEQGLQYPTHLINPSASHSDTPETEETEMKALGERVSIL

[9] = molecular target: T2, Serine/threonine-protein kinase D1 (Homo sapiens); details: at 1 µM
[10] = molecular target: T3, Serine/threonine-protein kinase D2 (Homo sapiens) (UniProt Q9BZL6); details: at 0.1 µM
T3 sequence (whole entry): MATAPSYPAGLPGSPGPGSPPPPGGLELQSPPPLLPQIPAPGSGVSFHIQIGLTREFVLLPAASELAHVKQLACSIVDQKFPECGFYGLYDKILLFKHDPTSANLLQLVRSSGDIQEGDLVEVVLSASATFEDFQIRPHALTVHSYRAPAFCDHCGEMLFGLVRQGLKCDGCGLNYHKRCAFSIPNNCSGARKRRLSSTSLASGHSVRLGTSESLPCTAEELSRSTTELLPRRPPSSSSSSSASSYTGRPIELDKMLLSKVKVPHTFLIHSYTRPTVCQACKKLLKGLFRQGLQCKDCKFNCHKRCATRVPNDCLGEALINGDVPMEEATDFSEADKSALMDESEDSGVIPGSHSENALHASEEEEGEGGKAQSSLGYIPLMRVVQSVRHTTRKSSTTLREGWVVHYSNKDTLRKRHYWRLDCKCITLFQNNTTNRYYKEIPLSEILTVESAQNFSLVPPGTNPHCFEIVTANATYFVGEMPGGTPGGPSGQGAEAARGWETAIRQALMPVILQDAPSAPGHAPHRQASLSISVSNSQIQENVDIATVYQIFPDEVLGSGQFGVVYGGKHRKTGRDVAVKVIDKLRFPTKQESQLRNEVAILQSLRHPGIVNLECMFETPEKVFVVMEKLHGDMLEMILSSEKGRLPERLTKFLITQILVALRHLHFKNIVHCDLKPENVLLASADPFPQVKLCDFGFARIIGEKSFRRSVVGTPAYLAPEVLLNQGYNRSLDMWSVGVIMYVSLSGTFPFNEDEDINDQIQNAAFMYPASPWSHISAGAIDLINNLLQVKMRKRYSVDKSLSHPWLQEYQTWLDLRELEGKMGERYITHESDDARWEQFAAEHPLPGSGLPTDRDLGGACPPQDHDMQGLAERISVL

[11] = molecular target: T3, Serine/threonine-protein kinase D2 (Homo sapiens); details: at 1 µM
[12] = molecular target: T4, Serine/threonine-protein kinase D3 (Homo sapiens) (UniProt O94806); details: at 0.1 µM
T4 sequence (whole entry): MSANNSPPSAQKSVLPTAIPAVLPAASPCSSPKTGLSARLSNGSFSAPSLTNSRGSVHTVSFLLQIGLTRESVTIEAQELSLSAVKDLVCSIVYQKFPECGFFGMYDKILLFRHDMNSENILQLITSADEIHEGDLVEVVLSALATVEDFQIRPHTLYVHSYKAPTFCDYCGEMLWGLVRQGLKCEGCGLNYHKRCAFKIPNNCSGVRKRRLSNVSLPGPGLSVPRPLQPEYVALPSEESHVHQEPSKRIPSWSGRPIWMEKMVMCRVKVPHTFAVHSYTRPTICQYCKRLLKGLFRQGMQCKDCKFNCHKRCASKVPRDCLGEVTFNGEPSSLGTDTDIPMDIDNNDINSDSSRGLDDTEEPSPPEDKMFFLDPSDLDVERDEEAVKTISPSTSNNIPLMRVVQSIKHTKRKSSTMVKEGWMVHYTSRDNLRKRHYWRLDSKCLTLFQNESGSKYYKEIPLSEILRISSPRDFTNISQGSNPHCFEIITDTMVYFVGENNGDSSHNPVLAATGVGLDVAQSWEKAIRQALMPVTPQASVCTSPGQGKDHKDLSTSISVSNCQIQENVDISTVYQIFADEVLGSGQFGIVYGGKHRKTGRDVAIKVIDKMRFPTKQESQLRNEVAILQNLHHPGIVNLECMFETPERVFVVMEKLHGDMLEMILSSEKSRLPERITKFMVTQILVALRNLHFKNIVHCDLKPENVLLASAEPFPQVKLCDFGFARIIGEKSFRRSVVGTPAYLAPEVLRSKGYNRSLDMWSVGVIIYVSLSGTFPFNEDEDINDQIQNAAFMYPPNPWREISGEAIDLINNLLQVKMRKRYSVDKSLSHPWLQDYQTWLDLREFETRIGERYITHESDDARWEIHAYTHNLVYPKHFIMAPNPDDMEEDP

[13] = molecular target: T4, Serine/threonine-protein kinase D3 (Homo sapiens); details: at 1 µM
[14] = molecular target: T5, cGMP-dependent protein kinase 1 (Homo sapiens) (UniProt Q13976); details: at 0.1 µM
T5 sequence (whole entry): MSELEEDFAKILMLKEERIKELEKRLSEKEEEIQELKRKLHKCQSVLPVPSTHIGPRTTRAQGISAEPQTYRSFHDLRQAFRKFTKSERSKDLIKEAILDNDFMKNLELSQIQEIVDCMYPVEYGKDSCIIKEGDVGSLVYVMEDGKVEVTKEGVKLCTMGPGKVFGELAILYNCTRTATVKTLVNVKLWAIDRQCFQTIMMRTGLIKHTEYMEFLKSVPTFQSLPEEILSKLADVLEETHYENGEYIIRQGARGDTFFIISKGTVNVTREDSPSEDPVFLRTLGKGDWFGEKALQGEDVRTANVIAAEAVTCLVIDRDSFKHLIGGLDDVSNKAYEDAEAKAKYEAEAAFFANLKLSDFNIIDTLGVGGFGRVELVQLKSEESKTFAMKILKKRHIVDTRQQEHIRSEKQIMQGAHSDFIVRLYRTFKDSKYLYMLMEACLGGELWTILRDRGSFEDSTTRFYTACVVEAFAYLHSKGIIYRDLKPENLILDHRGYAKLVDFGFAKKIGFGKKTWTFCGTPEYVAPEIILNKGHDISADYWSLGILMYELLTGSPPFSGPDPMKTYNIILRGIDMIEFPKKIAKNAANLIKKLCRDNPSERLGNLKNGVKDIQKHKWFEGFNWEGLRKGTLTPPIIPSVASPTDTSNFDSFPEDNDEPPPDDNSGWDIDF

[15] = molecular target: T5, cGMP-dependent protein kinase 1 (Homo sapiens); details: at 1 µM
[16] = molecular target: T6, cGMP-dependent protein kinase 2 (Homo sapiens) (UniProt Q13237); details: at 0.1 µM
T6 sequence (whole entry): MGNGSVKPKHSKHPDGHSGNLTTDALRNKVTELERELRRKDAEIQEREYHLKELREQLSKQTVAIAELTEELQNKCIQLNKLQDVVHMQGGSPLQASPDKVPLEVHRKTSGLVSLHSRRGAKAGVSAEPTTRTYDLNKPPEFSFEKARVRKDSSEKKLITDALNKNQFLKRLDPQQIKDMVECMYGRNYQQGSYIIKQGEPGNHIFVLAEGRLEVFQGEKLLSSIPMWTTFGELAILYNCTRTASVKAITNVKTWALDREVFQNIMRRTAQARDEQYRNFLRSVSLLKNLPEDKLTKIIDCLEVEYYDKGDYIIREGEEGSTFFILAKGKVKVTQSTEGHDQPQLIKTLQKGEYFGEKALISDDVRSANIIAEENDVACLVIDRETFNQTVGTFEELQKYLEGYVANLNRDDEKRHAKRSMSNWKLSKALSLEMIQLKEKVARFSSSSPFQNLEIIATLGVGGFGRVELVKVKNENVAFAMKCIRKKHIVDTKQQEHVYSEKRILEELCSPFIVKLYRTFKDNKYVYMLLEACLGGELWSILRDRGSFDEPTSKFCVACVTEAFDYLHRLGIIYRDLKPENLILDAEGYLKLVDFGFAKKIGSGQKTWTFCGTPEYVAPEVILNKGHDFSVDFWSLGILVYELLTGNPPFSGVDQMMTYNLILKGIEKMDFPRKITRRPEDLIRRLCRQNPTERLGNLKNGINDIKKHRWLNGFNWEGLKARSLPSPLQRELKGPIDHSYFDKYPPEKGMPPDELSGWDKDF

[17] = molecular target: T6, cGMP-dependent protein kinase 2 (Homo sapiens); details: at 1 µM
[18] = molecular target: T7, cAMP-dependent protein kinase catalytic subunit PRKX (Homo sapiens) (UniProt P51817); details: at 0.1 µM
T7 sequence (whole entry): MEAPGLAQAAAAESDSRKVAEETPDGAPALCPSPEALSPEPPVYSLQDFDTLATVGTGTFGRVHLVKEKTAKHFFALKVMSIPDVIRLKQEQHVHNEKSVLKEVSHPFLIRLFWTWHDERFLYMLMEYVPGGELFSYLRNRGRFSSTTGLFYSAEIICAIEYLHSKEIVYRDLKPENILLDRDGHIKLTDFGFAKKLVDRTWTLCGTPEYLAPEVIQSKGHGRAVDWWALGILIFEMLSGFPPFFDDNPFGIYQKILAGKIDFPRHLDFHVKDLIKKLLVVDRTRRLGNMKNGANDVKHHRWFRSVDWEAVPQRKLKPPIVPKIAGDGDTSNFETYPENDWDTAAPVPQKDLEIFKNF

[19] = molecular target: T7, cAMP-dependent protein kinase catalytic subunit PRKX (Homo sapiens); details: at 1 µM
[20] = molecular target: Rho-associated protein kinase 1 (Homo sapiens) (UniProt Q13464); details: at 0.1 µM;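 further: values are mean percent inhibition of ROCK1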
Rho-associated protein kinase 1 (Homo sapiens), sequence (Q13464 2-1354 limits assumed): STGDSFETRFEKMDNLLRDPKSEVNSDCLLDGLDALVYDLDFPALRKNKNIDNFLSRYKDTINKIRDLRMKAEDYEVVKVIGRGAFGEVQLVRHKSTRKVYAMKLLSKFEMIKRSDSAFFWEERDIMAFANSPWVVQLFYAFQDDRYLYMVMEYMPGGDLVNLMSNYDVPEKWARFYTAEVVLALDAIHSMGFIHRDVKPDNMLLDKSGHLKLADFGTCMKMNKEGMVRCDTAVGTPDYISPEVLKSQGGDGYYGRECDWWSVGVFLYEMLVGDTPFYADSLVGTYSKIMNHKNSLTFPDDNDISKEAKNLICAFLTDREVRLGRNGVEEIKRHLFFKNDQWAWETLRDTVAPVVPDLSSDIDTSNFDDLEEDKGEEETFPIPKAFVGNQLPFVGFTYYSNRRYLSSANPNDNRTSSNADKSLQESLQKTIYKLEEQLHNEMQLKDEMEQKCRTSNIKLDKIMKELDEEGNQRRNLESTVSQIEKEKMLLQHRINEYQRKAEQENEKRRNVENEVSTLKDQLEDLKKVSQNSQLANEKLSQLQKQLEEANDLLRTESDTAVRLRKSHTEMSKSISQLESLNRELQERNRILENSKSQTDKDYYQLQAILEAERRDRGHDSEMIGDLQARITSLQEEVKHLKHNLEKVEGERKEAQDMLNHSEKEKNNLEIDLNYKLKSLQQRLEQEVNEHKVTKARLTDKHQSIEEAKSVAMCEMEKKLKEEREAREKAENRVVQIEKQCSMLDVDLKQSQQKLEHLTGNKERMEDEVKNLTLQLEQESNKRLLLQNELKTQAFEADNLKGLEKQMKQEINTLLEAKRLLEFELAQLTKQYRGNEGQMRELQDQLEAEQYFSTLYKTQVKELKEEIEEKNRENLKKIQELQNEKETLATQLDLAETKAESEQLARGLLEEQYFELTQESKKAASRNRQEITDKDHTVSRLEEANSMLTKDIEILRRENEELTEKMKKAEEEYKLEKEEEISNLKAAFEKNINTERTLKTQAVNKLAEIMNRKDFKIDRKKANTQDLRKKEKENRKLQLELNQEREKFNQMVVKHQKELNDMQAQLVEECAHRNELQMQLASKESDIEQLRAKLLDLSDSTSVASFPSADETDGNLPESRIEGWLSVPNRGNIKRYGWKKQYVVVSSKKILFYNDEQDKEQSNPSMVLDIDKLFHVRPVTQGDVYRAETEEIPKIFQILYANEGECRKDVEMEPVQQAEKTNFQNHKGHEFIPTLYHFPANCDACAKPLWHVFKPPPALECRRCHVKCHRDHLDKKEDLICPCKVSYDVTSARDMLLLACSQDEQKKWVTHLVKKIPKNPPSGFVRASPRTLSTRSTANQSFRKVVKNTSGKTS

Protein kinase C beta type (Homo sapiens), sequence (P05771 2-671 limits assumed): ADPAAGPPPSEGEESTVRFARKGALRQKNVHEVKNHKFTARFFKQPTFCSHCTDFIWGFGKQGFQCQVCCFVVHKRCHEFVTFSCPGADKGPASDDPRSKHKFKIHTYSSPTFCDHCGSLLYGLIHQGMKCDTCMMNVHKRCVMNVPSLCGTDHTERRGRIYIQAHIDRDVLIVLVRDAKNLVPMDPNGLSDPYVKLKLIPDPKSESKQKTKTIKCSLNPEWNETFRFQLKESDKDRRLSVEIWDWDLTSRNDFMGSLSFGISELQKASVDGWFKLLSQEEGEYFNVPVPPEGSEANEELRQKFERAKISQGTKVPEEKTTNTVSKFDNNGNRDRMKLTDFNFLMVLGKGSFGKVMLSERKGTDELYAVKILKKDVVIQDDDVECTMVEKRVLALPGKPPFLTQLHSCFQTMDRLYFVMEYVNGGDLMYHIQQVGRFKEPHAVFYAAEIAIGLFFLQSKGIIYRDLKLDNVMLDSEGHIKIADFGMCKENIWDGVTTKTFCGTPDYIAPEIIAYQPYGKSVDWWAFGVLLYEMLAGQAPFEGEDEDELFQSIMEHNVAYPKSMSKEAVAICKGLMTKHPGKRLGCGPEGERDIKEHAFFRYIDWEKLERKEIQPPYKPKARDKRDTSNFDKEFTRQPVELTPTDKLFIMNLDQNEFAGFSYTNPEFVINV
Protein kinase C theta type (Homo sapiens), sequence (Q04759 whole entry, looked up): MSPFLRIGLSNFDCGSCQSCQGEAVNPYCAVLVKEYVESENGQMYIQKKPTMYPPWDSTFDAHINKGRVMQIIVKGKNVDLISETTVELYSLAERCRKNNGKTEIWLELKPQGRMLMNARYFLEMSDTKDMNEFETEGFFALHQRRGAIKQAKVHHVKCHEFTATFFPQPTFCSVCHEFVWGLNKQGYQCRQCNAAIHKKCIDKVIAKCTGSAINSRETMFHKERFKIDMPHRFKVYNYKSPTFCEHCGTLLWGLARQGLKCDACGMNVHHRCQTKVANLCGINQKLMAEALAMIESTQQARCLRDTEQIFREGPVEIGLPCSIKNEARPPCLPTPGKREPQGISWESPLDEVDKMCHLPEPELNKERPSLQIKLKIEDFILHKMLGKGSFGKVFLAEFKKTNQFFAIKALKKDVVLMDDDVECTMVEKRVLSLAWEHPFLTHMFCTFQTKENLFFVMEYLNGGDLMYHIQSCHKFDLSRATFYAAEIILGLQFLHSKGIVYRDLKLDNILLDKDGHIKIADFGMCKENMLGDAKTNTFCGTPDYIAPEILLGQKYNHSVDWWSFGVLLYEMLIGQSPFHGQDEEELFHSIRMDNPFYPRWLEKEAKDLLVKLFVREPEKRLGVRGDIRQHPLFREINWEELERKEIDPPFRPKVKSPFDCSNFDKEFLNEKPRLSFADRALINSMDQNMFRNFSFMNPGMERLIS

Row | SMILES | inhibition [1] [%] | inhibition [2] [%] | inhibition [3] [%] | inhibition [4] [%] | inhibition [5] [%] | inhibition [6] [%] | inhibition [7] [%] | inhibition [8] [%] | inhibition [9] [%] | inhibition [10] [%] | inhibition [11] [%] | inhibition [12] [%] | inhibition [13] [%] | inhibition [14] [%] | inhibition [15] [%] | inhibition [16] [%] | inhibition [17] [%] | inhibition [18] [%] | inhibition [19] [%] | inhibition [20] [%]
1 | CC1=C(C(=O)Nc2ccc3[nH]ncc3c2)C(c2ccc(F)cc2)NC(=O)N1 (configuration not stated) | 2.9 | 1.83 | 1.22 | 1.63 | 3.15 | 1.62 | 1.76 | 3.15 | 8.16 | 3.76 | 8.48 | 3.46 | 7.95 | 4.58 | 20.1 | 1.73 | 12.6 | 12.7 | 53.4 | 
2 | CCn1c(-c2nonc2N)nc2cncc(C(=O)N3CC[C@H](N)C3)c21 | 41.1 | 8.94 | 40 | 5.26 | 23.8 | 11.4 | 45.6 | 4.56 | 9.27 | 6.65 | 8.24 | 3.97 | 7.57 | 57 | 82.5 | 72.7 | 83.7 | 31.8 | 73.4 | 
3 | O=C(Nc1n[nH]c2nc(-c3ccco3)c(Br)cc12)C1CC1 | 3.32 | 0.86 | 2.37 | 1.29 | 0.79 | 0.69 | 1.19 | 2.8 | 5.78 | 3 | 5.03 | 3.1 | 4.81 | 2.39 | 3.36 | 1.15 | 1.85 | 1.8 | -0.27 | 0.16
4 | CC1=C(C(=O)Nc2ccc3[nH]ncc3c2)C(c2ccc3ccccc3c2)CC(=O)N1 (configuration not stated) | 2.79 | 1.06 | 0.77 | 1.49 | 3 | 0.83 | 1.67 | 2.78 | 9.17 | 2.02 | 6.67 | 3.48 | 8.7 | 12.8 | 53.3 | 12.6 | 53.3 | 33.7 | 75.3 | 
